We go through 22 compounds from PubChem BioAssay AID1645838 (ICCB-Longwood Screening Facility, Harvard Medical School, 2021).

“And” between values parts separate entries of the source, which are not always exact repeats. Equal entries are not always repeated. In all, about 2,000 compounds went through this assay and about 100 (5%) were called active. No stated cut-off is given here; in the data, active means z-score above about 2; inactive means the rest. The full list was thinned out, with actives kept by preference. Some compounds were tested as several samples or in several runs, with calls that do not always agree. Positions of bridges follow the written chain, without caps; N, C: chain ends. Non-standard residues stand in square brackets, D forms with d. Residues, ends and D or L forms follow the SMILES beside them. hArg = N=C(N)NCCCC[CH](N)C(=O)O; Mpa = O=C(O)CCS

The assay can be described thus: modulators of mitochondrial supercomplex assembly, cell-based, luminescence, Hoechst nuclei count (AID 1645838).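 On all read-outs here: control cybrid cells.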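 On z-score: higher means more mitochondrial supercomplex formation.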 The following applies: Cells, luminescence/Hoechst cell count ratio, supercomplex reporter; for z-score: stronger effect = higher value; for cell count: measured here: cell number, Hoechst nuclei count.
[1] abbreviates: library stock concentration (final well concentration not given) 46 uM.
Setting [2] is: library stock concentration (final well concentration not given) 278 uM.
Setting [3] is: library stock concentration (final well concentration not given) 1.67 mM.
Where [4] appears, read: library stock concentration (final well concentration not given) 10 mM.
[5] abbreviates: library stock concentration (final well concentration not given) 80 uM.
[6] abbreviates: library stock concentration (final well concentration not given) 400 uM.
[7] abbreviates: library stock concentration (final well concentration not given) 2 mM.

Take `CCCCCCCCC#CCC#CCC#CCCCC(=O)O`: the z-score was 0.153 (inactive) and the cell count is 5310.
With `CCCCC1C(=O)CC[C@H]2[C@@H]1CC(=O)[C@@H]2CCCCCCC(=O)O` (stereo partly drawn), the z-score is -0.162 (inactive) and the cell count came to 5440.
Taken in the same sequence, the figures for `CC/C=C\C/C=C\C/C=C\CCCCCCCC(=O)OCC` were -0.911 (inactive) and 5260.
With `O=C(NC1CCN(CC(F)(F)F)CC1)c1ccc(-c2cccc(F)c2)nc1`, the z-score is -0.25 (inactive) under setting [1], 0.0438 (inactive) under setting [2], -0.291 (inactive) under setting [3] and -0.236 (inactive) under setting [4]. Also, the cell count runs as follows: under setting [1], 6960; under setting [2], 6520; under setting [3], 7210; under setting [4], 7340.
On to `NC(=O)Nc1cc(-c2cccc(F)c2)sc1C(=O)NC1CCCNC1` (stereo not drawn), for which the outcome by setting is: (library stock 400 µM) “inactive; censored for cell count”; (library stock 2 mM) “inactive; censored for cell count”; (library stock 10 mM) “inactive; censored for cell count”. In addition, the z-score by setting is: under setting [5], 0.798 (inactive) and 2.01 (active); under setting [6], 2.61 (active). Also, the cell count under setting [5] was 3580 and 3980; the cell count under setting [6] was found to be 1750.
Take `NC(=O)Nc1sc(-c2ccc(F)cc2)cc1C(N)=O`: under “library stock 10 mM”, the outcome was “inactive; censored for cell count”. Also, the z-score by setting is: under setting [1], -0.164 (inactive); under setting [2], 0.156 (inactive); under setting [3], 1.6 (inactive). The cell count is 6530 under setting [1], 6190 under setting [2] and 4790 under setting [3].
Take `Cc1ccc(NC(=O)c2ccc(CN3CCC(N(C)C)C3)c(C(F)(F)F)c2)cc1Nc1nccc(-c2cncnc2)n1` (stereo not drawn): the z-score was 0.0204 (inactive) under setting [5], 0.323 (inactive) under setting [6], 1.69 (inactive) under setting [7] and 4.49 (active) under setting [4]. The cell count was 5990 under setting [5], 5640 under setting [6], 4410 under setting [7] and 2490 under setting [4].
For the compound `Cc1cn(-c2cc(NC(=O)c3ccc(C)c(Nc4nccc(-c5cccnc5)n4)c3)cc(C(F)(F)F)c2)cn1`, the z-score under setting [5] was -0.15 (inactive), the z-score under setting [6] is -0.0425 (inactive), the z-score under setting [7] is 0.192 (inactive) and the z-score under setting [4] is 1.64 (inactive). Moreover, the cell count reads like this: under setting [5], 5660; under setting [6], 5720; under setting [7], 5660; under setting [4], 3260.
As to `Cc1ccc(NC(=O)c2ccc(CN3CCN(C)CC3)cc2)cc1Nc1nccc(-c2cccnc2)n1`, the z-score was -0.201 (inactive) under setting [5], -0.672 (inactive) under setting [6], -0.269 (inactive) under setting [7] and -0.486 (inactive) under setting [4]. For the same compound, the cell count is, setting by setting: under setting [5], 4460; under setting [6], 4540; under setting [7], 4320; under setting [4], 4680.
In the case of `O=C(O)CCC/C=C\C[C@@H]1[C@@H](/C=C/[C@@H](O)C2CCCCC2)[C@H](O)C[C@@H]1O`, the z-score is -0.293 (inactive) and the cell count was 5180.
Take `O=C1C[C@@H]2[C@@H](/C=C/[C@@H](O)COc3cccc(C(F)(F)F)c3)[C@H](O)C[C@@H]2O1`: the z-score was 0.782 (inactive) and the cell count worked out at 5240.
For `CNC(=O)c1ccccc1Nc1nc(Nc2ccc(N3CCOCC3)cc2OC)ncc1Cl`, the outcome is, setting by setting: (library stock 2 mM) “inactive; censored for cell count”; (library stock 10 mM) “inactive; censored for cell count”. The z-score runs as follows: under setting [5], -0.243 (inactive); under setting [6], -0.00453 (inactive). Besides, the cell count is, setting by setting: under setting [5], 6320; under setting [6], 5260.
Consider `COc1cc(N2CCOCC2)ccc1Nc1ncc(F)c(Nc2ccccc2NS(C)(=O)=O)n1`, for which the z-score reads like this: under setting [5], -0.351 (inactive); under setting [6], -0.312 (inactive); under setting [7], 0.0927 (inactive); under setting [4], 3.16 (active). In addition, the cell count under setting [5] came out at 5830, the cell count under setting [6] was determined as 5470, the cell count under setting [7] is 5120 and the cell count under setting [4] amounted to 1690.
For `COc1cc(N2CCC(N3CCN(C)CC3)CC2)ccc1Nc1ncc(Cl)c(Nc2ccccc2S(=O)(=O)C(C)C)n1`, for the setting “library stock 10 mM”, the outcome was “inactive; censored for cell count”. For the same compound, the z-score runs as follows: under setting [5], 0.0842 (inactive); under setting [6], 0.241 (inactive); under setting [7], 1.15 (inactive). Besides, the cell count under setting [5] is 4260, the cell count under setting [6] turned out to be 4220 and the cell count under setting [7] was 3560.
On to `CCC(O)/C=C/C=O` (stereo not drawn), for which the z-score was 0.341 (inactive) and the cell count was 4950.
With `O=C1C(=Cc2cn(-c3ccccc3)nc2-c2ccc(OCc3ccc(Cl)cc3)cc2)SC(=S)N1CCS(=O)(=O)O`, the z-score is, setting by setting: under setting [5], 0.0314 (inactive); under setting [6], 0.372 (inactive); under setting [7], -0.323 (inactive); under setting [4], -0.219 (inactive). In addition, the cell count worked out at 5380 under setting [5], 4640 under setting [6], 5180 under setting [7] and 4960 under setting [4].
As to `c1ccc(Nc2nc3c(s2)CCCc2[nH]ncc2-3)nc1`, the z-score is, setting by setting: under setting [1], -0.0827 (inactive); under setting [2], -0.00166 (inactive); under setting [3], -0.105 (inactive); under setting [4], 0.335 (inactive). In addition, the cell count was determined as 6250 under setting [1], 5830 under setting [2], 6080 under setting [3] and 5550 under setting [4].
For `CC(C)C1C(=O)NC(CCCN=C(N)N)C(=O)NCC(=O)NC(CC(=O)O)C(=O)NC(Cc2ccccc2)C(=O)N1C` (stereo not drawn), the z-score runs as follows: under setting [5], 0.68 (inactive); under setting [6], 0.227 (inactive); under setting [7], 0.518 (inactive); under setting [4], 5.23 (active). For the same compound, the cell count turned out to be 5020 under setting [5], 5060 under setting [6], 4260 under setting [7] and 1780 under setting [4].
As for `NC(=O)C1CSSCCC(=O)NC(CCCCN=C(N)N)C(=O)NCC(=O)NC(CC(=O)O)C(=O)NC(Cc2c[nH]c3ccccc23)C(=O)N2CCCC2C(=O)N1` (stereo not drawn) ([Mpa][hArg]GDWPC-NH2; disulfide 1-7; configuration not given here), the z-score under setting [1] was -0.201 (inactive), the z-score under setting [2] was -0.18 (inactive), the z-score under setting [3] is -0.38 (inactive) and the z-score under setting [4] is -0.0485 (inactive). For the same compound, the cell count by setting is: under setting [1], 5770; under setting [2], 5930; under setting [3], 6620; under setting [4], 5820.
As for `CCCCC[C@H](O)/C=C/[C@@H]1[C@@H](C/C=C\CCCCOC)[C@@H](O)C[C@H]1O`, the z-score was -0.514 (inactive) and the cell count was 5540.
`CCCCC[C@@H](O)[C@H]1C(=O)O[C@H](C)[C@@H](O)/C=C/C=C/C=C/C=C/C=C(\C)[C@@H](O)C[C@H](O)C[C@H](O)C[C@H](O)C[C@H](O)C[C@H](O)C[C@@H]1O`: the z-score is 0.375 (inactive) and the cell count worked out at 5780.
Take `Cc1cc(-c2ccccc2)nc2cc(C(=O)Nc3cccc(O)c3)nn12`: the z-score by setting is: under setting [5], 0.0171 (inactive); under setting [6], 0.0308 (inactive); under setting [7], -0.473 (inactive); under setting [4], -0.672 (inactive). The cell count came out at 5500 under setting [5], 5070 under setting [6], 5150 under setting [7] and 5110 under setting [4].
